Data: the supplement of paper PMC10849652
About 7,900 targets were measured; listed, in parts, are those with a hit and a random draw of the rest. About 0.6% of all pairs of compound and target were hits. Unmarked numbers belong to inactive results.

Legend:
Assay in all cases: log2 fold change, soluble protein after heating vs DMSO (PISA); higher = thermal stabilisation; K562 cells, 10 uM, 30 min; active = over 0.2 and 3.5 SD of the protein, either way, in both replicates (recomputed)
[1] = compound: CC1=C(C=C(C=C1)NC(=O)C2=CC(=CC=C2)C(C)(C)C#N)NC3=CC4=C(C=C3)N=CN(C4=O)C
Summary of the method: (§1)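 K562 cells at 2×10^6 cells/mL were exposed to 10 μM compound for 30 min, then aliquots were heated for 3 min across 48°C-58°C, pooled, and extracted in PBS containing 0.5% NP-40 at 4°C. The supernatant after 21,000xg for 90 min was taken as soluble protein and measured by TMTpro 16plex LC-MS/MS with channel sums equalised. Thermal stability is reported relative to control samples, with values from duplicates. Fold changes are given on a log2 scale.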

[2] = compound: CC1=C(C=C(C=C1)NC(=O)C2=CC(=CC=C2)N(C)C)NC(=O)C3=CC=C(C=C3)O
Summary of the method: as §1

[3] = compound: CC1=CC=C(C=C1)SC2=C3C=C(SC3=CN=C2)C(=O)N
Summary of the method: as §1

[4] = compound: CCCS(=O)(=O)Nc1ccc(F)c(C(=O)c2c[nH]c3ncc(Cl)cc23)c1F
Summary of the method: as §1

[5] = compound: CCCc1cc(C)[nH]c(=O)c1CNC(=O)c1cc(-c2ccnc(N3CCN(C)CC3)c2)cc2c1cnn2C(C)C
Summary of the method: as §1

[6] = compound: CC1=NC(=CC=C1)C2=C(N=C(N2)C(C)(C)C)C3=CC4=NC=CN=C4C=C3
Summary of the method: as §1

[7] = compound: CCN(CC)Cc1ccc2cc(COC(=O)Nc3ccc(C(=O)NO)cc3)ccc2c1 [givinostat]
Summary of the method: as §1

[8] = compound: CCN(CCCOc1ccc2c(Nc3cc(CC(=O)Nc4cccc(F)c4)[nH]n3)ncnc2c1)CCOP(=O)(O)O [barasertib]
Summary of the method: as §1

[9] = compound: CCCCN(Cc1ccc(C(=O)NO)cc1)C(=O)Nc1ccccc1 [Nexturastat A]
Summary of the method: as §1

[10] = compound: CCCS(=O)(=O)Nc1ccc(F)c(C(=O)c2c[nH]c3ncc(-c4ccc(Cl)cc4)cc23)c1F [vemurafenib]
Summary of the method: as §1

Chain of UniProt P25774 (P25774 whole entry, looked up): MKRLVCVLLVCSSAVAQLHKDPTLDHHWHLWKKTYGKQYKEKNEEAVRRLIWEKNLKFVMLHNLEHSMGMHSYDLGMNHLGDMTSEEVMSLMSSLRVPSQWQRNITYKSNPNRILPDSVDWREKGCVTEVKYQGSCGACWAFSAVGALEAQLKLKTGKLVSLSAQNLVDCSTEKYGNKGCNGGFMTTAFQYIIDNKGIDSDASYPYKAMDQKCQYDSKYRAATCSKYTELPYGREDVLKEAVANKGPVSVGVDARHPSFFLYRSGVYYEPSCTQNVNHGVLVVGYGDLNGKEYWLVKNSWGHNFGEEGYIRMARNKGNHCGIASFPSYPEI
Chain of UniProt Q9NQZ7 (Q9NQZ7 whole entry, looked up): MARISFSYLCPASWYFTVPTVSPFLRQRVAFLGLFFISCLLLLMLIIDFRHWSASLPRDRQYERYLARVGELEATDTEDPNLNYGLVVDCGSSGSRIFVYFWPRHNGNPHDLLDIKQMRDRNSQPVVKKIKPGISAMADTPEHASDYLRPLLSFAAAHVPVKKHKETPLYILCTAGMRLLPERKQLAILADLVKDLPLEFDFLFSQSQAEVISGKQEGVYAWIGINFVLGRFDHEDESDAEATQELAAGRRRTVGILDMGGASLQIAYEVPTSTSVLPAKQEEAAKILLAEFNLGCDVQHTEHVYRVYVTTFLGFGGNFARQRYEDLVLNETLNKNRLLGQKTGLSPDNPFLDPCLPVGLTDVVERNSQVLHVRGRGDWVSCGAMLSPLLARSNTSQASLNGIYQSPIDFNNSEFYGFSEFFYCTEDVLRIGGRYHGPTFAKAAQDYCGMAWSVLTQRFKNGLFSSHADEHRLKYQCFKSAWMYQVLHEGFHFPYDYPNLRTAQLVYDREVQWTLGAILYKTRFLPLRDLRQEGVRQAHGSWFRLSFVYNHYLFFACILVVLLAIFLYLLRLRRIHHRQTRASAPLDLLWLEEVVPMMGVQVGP
Chain of UniProt Q07973 (Q07973 whole entry, looked up): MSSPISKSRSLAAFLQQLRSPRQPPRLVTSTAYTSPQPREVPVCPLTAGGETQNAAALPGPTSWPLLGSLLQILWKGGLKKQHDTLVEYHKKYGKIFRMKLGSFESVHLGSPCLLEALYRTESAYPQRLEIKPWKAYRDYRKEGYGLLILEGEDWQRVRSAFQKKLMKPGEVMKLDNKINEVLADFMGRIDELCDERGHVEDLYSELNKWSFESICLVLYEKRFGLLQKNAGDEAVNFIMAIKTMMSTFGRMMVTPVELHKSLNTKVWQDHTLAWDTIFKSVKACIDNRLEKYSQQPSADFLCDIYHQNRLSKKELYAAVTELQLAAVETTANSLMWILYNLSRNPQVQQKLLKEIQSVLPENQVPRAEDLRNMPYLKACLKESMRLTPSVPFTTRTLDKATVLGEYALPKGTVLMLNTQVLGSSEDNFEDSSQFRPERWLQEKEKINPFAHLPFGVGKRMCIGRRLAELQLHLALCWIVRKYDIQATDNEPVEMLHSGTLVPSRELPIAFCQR
Chain of UniProt Q8TEH3 (Q8TEH3 whole entry, looked up): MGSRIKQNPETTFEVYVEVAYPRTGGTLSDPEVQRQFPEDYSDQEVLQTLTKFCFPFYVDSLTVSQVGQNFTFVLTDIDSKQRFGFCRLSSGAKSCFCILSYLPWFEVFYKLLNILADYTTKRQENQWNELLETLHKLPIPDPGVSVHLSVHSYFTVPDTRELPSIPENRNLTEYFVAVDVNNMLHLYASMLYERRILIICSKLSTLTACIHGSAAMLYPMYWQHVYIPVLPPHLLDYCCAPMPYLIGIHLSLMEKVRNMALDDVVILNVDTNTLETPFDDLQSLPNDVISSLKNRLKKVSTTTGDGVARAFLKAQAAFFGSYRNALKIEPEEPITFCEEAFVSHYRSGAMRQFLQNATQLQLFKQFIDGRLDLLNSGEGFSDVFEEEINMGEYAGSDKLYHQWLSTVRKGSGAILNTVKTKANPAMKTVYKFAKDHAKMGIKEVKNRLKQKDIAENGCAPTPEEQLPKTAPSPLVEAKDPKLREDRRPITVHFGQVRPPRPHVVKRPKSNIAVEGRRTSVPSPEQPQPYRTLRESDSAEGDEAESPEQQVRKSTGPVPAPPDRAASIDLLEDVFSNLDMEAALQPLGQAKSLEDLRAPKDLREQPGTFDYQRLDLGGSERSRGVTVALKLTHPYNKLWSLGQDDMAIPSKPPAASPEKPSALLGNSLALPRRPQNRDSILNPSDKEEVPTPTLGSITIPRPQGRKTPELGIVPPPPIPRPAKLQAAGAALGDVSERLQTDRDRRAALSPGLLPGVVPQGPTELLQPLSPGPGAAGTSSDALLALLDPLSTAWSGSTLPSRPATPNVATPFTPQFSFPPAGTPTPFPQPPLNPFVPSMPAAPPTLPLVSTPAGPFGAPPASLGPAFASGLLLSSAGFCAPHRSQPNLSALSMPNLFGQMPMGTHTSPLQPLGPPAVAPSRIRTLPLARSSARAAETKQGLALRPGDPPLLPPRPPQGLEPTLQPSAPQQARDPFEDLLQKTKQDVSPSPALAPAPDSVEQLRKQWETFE
Chain of UniProt Q8N612 (Q8N612 whole entry, looked up): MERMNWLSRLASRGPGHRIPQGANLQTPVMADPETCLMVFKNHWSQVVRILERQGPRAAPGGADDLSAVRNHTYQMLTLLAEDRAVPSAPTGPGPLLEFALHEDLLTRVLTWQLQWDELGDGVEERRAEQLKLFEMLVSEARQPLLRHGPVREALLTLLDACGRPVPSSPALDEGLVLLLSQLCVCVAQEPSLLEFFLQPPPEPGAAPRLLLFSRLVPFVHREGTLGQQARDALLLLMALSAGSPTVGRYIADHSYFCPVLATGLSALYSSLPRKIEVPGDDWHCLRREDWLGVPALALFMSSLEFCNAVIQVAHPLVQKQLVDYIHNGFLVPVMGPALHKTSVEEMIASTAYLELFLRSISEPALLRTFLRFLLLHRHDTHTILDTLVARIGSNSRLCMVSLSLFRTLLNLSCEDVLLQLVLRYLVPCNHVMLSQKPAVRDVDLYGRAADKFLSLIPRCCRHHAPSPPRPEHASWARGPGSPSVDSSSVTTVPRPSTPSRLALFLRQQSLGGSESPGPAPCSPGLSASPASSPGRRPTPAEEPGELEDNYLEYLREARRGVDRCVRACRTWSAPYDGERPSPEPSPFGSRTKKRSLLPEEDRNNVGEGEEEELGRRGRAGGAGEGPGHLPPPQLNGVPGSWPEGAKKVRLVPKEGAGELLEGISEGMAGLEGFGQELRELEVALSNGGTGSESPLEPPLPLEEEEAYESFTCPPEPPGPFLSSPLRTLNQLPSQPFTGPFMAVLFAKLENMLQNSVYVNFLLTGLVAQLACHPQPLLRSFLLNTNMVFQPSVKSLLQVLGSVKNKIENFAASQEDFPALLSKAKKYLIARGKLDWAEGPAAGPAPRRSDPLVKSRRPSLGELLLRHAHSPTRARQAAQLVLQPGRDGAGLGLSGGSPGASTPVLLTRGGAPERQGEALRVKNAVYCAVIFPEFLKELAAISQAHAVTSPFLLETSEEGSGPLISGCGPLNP
Chain of UniProt Q99615 (Q99615 whole entry, looked up): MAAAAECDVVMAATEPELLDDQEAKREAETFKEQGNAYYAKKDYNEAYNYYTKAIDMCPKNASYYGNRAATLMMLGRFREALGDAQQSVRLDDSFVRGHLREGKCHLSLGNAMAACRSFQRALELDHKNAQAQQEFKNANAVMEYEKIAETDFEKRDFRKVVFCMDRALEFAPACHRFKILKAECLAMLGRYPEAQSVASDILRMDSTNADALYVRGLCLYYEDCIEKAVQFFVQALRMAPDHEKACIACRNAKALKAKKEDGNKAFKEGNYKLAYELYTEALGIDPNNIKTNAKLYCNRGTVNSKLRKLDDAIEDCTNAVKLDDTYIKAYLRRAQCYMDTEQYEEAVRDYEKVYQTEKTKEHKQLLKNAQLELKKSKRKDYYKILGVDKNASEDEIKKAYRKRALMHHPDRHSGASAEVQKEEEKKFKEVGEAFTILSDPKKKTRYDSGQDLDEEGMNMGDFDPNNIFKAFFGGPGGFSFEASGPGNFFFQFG
Chain of UniProt Q8WV16 (Q8WV16 whole entry, looked up): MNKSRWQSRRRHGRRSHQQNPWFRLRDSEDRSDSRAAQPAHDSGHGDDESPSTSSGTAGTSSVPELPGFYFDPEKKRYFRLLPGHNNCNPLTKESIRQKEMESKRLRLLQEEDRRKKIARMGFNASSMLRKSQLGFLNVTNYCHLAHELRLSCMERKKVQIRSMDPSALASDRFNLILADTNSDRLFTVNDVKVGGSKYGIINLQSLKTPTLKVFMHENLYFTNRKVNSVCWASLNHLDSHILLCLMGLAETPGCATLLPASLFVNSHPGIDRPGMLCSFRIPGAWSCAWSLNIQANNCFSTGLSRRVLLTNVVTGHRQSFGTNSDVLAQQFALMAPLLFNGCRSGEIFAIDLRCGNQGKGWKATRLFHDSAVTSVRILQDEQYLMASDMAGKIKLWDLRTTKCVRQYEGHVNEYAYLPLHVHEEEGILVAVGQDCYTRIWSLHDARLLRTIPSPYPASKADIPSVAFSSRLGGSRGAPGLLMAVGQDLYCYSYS
Chain of UniProt Q96C92 (Q96C92 whole entry, looked up): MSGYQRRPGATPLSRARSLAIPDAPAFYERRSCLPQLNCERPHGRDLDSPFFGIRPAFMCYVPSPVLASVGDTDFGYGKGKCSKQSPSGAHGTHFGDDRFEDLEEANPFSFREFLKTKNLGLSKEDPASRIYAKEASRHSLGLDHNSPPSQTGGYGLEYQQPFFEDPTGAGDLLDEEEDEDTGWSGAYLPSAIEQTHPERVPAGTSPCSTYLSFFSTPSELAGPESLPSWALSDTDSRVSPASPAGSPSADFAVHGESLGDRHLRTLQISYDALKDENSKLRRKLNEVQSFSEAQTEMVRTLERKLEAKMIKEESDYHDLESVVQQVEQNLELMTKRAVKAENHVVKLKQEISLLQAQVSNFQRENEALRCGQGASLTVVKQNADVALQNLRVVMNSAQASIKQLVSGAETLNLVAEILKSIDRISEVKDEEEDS
Chain of UniProt Q15369 (Q15369 whole entry, looked up): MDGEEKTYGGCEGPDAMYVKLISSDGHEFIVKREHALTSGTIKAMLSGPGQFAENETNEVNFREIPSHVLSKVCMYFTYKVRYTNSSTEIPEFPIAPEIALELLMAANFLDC

Row | Target | log2 fold change [1] | log2 fold change [2] | log2 fold change [3] | log2 fold change [4] | log2 fold change [5] | log2 fold change [6] | log2 fold change [7] | log2 fold change [8] | log2 fold change [9] | log2 fold change [10]
1 | EPHB4 (UniProt P54760) | 0.057 | -0.07 | 0.392 | -0.126 | 0.001 | – | – | – | – | –
2 | CYB561A3 isoform 2 (UniProt Q8NBI2) | 0.051 | 0.025 | -0.074 | 0.059 | -0.086 | 0.02 | 0.033 | -0.057 | – | –
3 | ECH1 (UniProt Q13011) | 0.005 | -0.027 | 0.044 | -0.003 | -0.065 | 0.014 | 0.129 | 0.035 | -0.032 | 0.012
4 | ESYT1 isoform 2 (UniProt Q9BSJ8) | 0.117 | -0.052 | -0.007 | 0.048 | 0.148 | 0.003 | 0.116 | 0.046 | 0.045 | 0.01
5 | ELOC (UniProt Q15369) | 0.016 | -0.034 | 0.008 | 0.031 | 0 | 0.001 | -0.035 | 0.026 | -0.027 | 0.017
6 | DNAJC7 (UniProt Q99615) | -0.006 | -0.037 | 0.029 | 0.098 | 0.02 | 0.042 | 0.032 | 0.064 | -0.01 | 0.029
7 | DENND10 (UniProt Q8TCE6) | 0.022 | 0.036 | 0.029 | 0.01 | -0.023 | – | 0.131 | 0.036 | -0.119 | -0.023
8 | DCAF16 (UniProt Q9NXF7) | -0.036 | -0.013 | 0.059 | 0.185 | 0.042 | -0.015 | -0.016 | 0.024 | 0.063 | 0.151
9 | FADS1 (UniProt F5GYH4) | – | – | – | – | – | -0.254 | – | 0.024 | – | -0.052
10 | ELAC1 (UniProt Q9H777) | 0.003 | – | -0.051 | 0.007 | – | -0.049 | -0.023 | – | 0.011 | -0.017
11 | DOLPP1 (UniProt Q86YN1) | – | 0.012 | -0.094 | -0.042 | -0.018 | 0.026 | -0.027 | 0.057 | – | -0.057
12 | DOP1A (UniProt Q5JWR5) | – | – | – | – | -0.166 | – | 0.057 | -0.047 | 0.47 (active) | 0.045
13 | CYP24A1 (UniProt Q07973) | – | 0.051 | -0.039 | -0.057 | -0.183 | -0.306 | 0.233 | -0.146 | – | -0.198
14 | FAM160A2 isoform 2 (UniProt Q8N612) | – | 0.134 | – | – | -0.172 | 0.016 | – | 0.109 | -0.066 | -0.164
15 | ENTPD7 (UniProt Q9NQZ7) | -0.033 | – | 0.012 | -0.1 | -0.068 | 0.142 | 0 | -0.009 | 0.047 | –
16 | FAM193B (UniProt Q96PV7) | -0.16 | – | -0.114 | 0.005 | – | -0.034 | – | 0.045 | 0.054 | -0.114
17 | CTSS (UniProt P25774) | 0.032 | -0.045 | – | – | – | -0.068 | – | – | – | -0.053
18 | EEF2K (UniProt O00418) | – | 0.006 | 0.043 | 0.157 | 0.15 | – | -0.041 | – | 0.201 | 0.089
19 | DPYSL2 (UniProt Q16555) | -0.056 | – | 0.03 | -0.002 | -0.065 | 0.033 | 0.03 | 0 | -0.176 | -0.056
20 | EHBP1 (UniProt Q8NDI1) | – | – | – | – | -0.028 | – | – | – | – | –
21 | ELOVL7 (UniProt A1L3X0) | – | – | – | – | – | – | 0.034 | – | 0.016 | –
22 | EIF2AK3 (UniProt Q9NZJ5) | – | – | 0.036 | -0.161 | 0.244 | -0.043 | 0.027 | 0.151 | -0.595 | –
23 | FAM135A (UniProt Q9P2D6) | -0.178 | – | – | – | – | – | 0.131 | – | 0.5 (active) | -0.042
24 | DHPS (UniProt M0R1T2) | 0.118 | – | – | – | – | – | – | 0.11 | – | –

Row | Target | log2 fold change [1] | log2 fold change [2] | log2 fold change [3] | log2 fold change [4] | log2 fold change [5] | log2 fold change [6] | log2 fold change [7] | log2 fold change [8] | log2 fold change [9] | log2 fold change [10]
25 | DHRS13 (UniProt Q6UX07) | -0.106 | 0.027 | – | – | 0.084 | -0.055 | 0.249 | – | – | -0.062
26 | DNAJB1 (UniProt M0R128) | – | – | – | – | – | – | – | 0.135 | – | -0.002
27 | DDB1 isoform 2 (UniProt Q16531) | -0.144 | – | – | – | – | – | – | 0.116 | -0.061 | –
28 | FAM117B (UniProt Q6P1L5) | – | -0.035 | – | – | – | -0.126 | 0.212 | – | 0.394 | 0.043
29 | EPHX2 (UniProt E5RI53) | – | – | – | – | – | – | – | 0.094 | 0.029 | –
30 | ERF (UniProt P50548) | -0.551 | – | – | – | – | – | -0.133 | – | 0.033 | –
31 | CTNNBL1 (UniProt Q8WYA6) | – | – | 0.185 | -0.166 | – | – | – | 0.012 | – | -0.02
32 | DCAF4 (UniProt Q8WV16) | 0.03 | 0.072 | – | – | -0.061 | – | – | – | -0.132 | –
33 | EEF1D isoform 3 (UniProt P29692) | – | – | – | – | -0.674 | – | -0.236 | – | – | –
34 | DEGS1 (UniProt O15121) | -0.088 | – | 0.003 | 0.033 | -0.053 | – | -0.023 | -0.018 | -0.062 | -0.185
35 | DNAL1 (UniProt Q4LDG9) | – | 0.049 | – | – | – | 0.069 | – | 0.012 | -0.135 | 0.013
36 | DCAF12 (UniProt Q5T6F0) | -0.136 | – | – | – | 0.08 | – | – | – | – | –
37 | EID1 (UniProt Q9Y6B2) | -0.047 | – | 0.019 | -0.107 | 0.135 | – | -0.134 | – | 0.18 | –
38 | EDRF1 (UniProt Q3B7T1) | -0.022 | 0.21 | – | – | 0.019 | – | 0.114 | -0.036 | -0.042 | –
39 | DENND1A isoform 6 (UniProt Q8TEH3) | – | – | 0.025 | 0.114 | – | -0.009 | – | 0.293 | – | -0.119
40 | DNAH10 (UniProt Q8IVF4) | -0.034 | – | – | – | -0.269 | -0.114 | 0.307 | 0.014 | 0.434 | -0.067
41 | EZH2 isoform 2 (UniProt Q15910) | 0.063 | – | 0.127 | 0 | 0.949 (active) | 0.149 | 0.097 | 0.045 | -0.173 | 0.377
42 | F2RL3 (UniProt Q96RI0) | – | 0.032 | 0.053 | 0.035 | – | – | -0.06 | – | – | -0.156
43 | DERPC (UniProt P0CG12) | – | -0.052 | – | – | -0.029 | 0.005 | 0.454 (active) | 0.012 | – | 0.07
44 | EIF4G1 (UniProt Q04637) | – | – | – | – | – | – | – | – | – | -0.071
45 | DDX46, A0A0C4DG89 | – | – | – | – | 0.149 | – | – | – | 0.058 | –
46 | EIF3J isoform 2 (UniProt O75822) | -0.1 | – | 0.032 | -0.062 | -0.613 | -0.02 | -0.129 | -0.071 | 0.048 | -0.17
47 | DLK1 (UniProt P80370) | – | – | – | – | – | -0.033 | – | – | -0.003 | -0.026
48 | ENTR1 (UniProt Q96C92) | – | – | -0.091 | -0.105 | – | – | 0.062 | – | – | 0.06
